Experimental data from PubChem BioAssay (NCATS).
Results filed as inconclusive are left out. Activity calls are given as the source filed them. The call rests on the fitted dose curve; in most records, active means well fitted curve in the direction sought with a large enough effect; inconclusive means small, poorly fitted or top-dose-only effect, or another doubt; inactive means no such curve, though single readings can be large; an effect the other way counts as inactive or inconclusive.

Columns and labels:
[1] = target: Rap guanine nucleotide exchange factor 3 (Homo sapiens) (UniProt O95398); test: Confirmatory qHTS for agonist of cAMP-regulated guanine nucleotide exchange factor 3 (EPAC1) (AID 1645881);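 further: EPAC1 catalysed release of BODIPY-GDP from Rap1B seen as fluorescence loss; 100% = effect of cAMP agonist control; nearly all actives have a fitted effect of over 75% in size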
[2] = target: Rap guanine nucleotide exchange factor 4 (Homo sapiens) (UniProt Q8WZA2); test: Confirmatory qHTS for agonist of cAMP-regulated guanine nucleotide exchange factor 4 (EPAC2) (AID 1645884);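 further: nucleotide exchange releases bodipy-GDP from Rap1 and this lowers its fluorescence; nearly all actives have a fitted effect of over 65% in size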; further: potency means the concentration at half of the fitted maximal effect; on activation: on the % scale 0 is the no-effect control and ±100 the full control effect
[3] = target: Rap guanine nucleotide exchange factor 4 (Homo sapiens) (UniProt Q8WZA2); test: Confirmatory qHTS for antagonist of cAMP-regulated guanine nucleotide exchange factor 4 (EPAC2) (AID 1645885); further: nearly all actives have a fitted effect of over 25% in size; further: potency means the concentration at half of the fitted maximal effect; on activity change, negative = inhibition: on the % scale 0 is the no-effect control and ±100 the full control effect
[4] = target: Rap guanine nucleotide exchange factor 3 (Homo sapiens) (UniProt O95398); test: Counterscreen qHTS for antagonist of cAMP-regulated guanine nucleotide exchange factor 3 (EPAC1) (AID 1645888);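 further: fluorescence loss as bound BODIPY-GDP is released from Rap1B; % of control where 0% means no effect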
Method in brief: (§1)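 Measured: fluorescence of BODIPY-GDP bound to Rap1B, which falls as exchange proceeds. Conditions include 50 uM competing GDP, 5 and 30 min reads, and a later cAMP challenge for antagonist detection.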

[5] = target: Tumor susceptibility gene 101 protein (Homo sapiens) (UniProt Q99816); test: qHTS Assay for Iinhibitors of HIV-1 Budding by Blocking the Interaction of PTAP/TSG101: Hit Validation (AID 651600); further: potency means the concentration at half of the fitted maximal effect; nearly all actives have a fitted effect of over 70% in size
Method in brief: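 Compounds are added to the Tsg101 binding domain (10 uM final) in pH 7.5 HEPES buffer. FITC-PTAP peptide follows at 50 nM final. After 20 min at r.t., polarized FITC emission is measured.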

[6] = target: Rap guanine nucleotide exchange factor 3 (Homo sapiens) (UniProt O95398); test: Confirmatory qHTS for antagonist of cAMP-regulated guanine nucleotide exchange factor 3 (EPAC1) (AID 1645880);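 further: plate controls were DMSO only for no effect and full effect of the ATA control for full effect; nearly all actives have a fitted effect of over 55% in size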
Method in brief: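 Nucleotide exchange uses 100 nM EPAC1, 250 nM RAP1B-BODIPY-GDP and 50 uM GDP, with compounds in a concentration-titration series. After 5 min at room temperature, fluorescence (480 nm ex/540 nm em) is read every 5 min for 30 min. Data are normalized to control ATA and DMSO.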

[7] = target: Rap guanine nucleotide exchange factor 3 (Homo sapiens) (UniProt O95398); test: Counterscreen qHTS for agonist of cAMP-regulated guanine nucleotide exchange factor 3 (EPAC1) (AID 1645889); further: potency means the concentration at half of the fitted maximal effect; nearly all actives have a fitted effect of over 40% in size
Method in brief: as §1

Chain of Rap guanine nucleotide exchange factor 3 (Homo sapiens) (O95398 whole entry, looked up): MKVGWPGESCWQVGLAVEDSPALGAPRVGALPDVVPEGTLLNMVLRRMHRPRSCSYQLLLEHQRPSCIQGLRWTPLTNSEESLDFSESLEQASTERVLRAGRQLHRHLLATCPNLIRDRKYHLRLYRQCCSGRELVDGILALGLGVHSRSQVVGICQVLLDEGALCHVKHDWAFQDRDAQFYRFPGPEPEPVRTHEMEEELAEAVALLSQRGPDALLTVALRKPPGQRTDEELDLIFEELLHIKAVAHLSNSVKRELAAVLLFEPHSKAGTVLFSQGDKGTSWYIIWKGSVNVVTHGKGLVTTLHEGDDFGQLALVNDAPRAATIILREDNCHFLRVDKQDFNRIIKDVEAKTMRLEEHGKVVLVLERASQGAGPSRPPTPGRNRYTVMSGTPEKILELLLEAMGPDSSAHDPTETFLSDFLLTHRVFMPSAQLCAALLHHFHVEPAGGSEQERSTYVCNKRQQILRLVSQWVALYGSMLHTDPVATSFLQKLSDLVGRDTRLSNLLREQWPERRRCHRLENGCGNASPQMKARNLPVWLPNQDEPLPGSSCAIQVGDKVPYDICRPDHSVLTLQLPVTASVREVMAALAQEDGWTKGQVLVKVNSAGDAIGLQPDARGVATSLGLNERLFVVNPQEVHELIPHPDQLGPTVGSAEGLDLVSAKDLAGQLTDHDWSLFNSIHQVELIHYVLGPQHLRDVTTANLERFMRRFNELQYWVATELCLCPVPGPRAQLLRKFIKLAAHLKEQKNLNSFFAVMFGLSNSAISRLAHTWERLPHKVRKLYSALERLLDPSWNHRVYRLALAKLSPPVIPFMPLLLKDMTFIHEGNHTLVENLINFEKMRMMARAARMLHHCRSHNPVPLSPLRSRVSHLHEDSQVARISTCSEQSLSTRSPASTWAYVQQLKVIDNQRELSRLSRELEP
Chain of Rap guanine nucleotide exchange factor 4 (Homo sapiens) (Q8WZA2 whole entry, looked up): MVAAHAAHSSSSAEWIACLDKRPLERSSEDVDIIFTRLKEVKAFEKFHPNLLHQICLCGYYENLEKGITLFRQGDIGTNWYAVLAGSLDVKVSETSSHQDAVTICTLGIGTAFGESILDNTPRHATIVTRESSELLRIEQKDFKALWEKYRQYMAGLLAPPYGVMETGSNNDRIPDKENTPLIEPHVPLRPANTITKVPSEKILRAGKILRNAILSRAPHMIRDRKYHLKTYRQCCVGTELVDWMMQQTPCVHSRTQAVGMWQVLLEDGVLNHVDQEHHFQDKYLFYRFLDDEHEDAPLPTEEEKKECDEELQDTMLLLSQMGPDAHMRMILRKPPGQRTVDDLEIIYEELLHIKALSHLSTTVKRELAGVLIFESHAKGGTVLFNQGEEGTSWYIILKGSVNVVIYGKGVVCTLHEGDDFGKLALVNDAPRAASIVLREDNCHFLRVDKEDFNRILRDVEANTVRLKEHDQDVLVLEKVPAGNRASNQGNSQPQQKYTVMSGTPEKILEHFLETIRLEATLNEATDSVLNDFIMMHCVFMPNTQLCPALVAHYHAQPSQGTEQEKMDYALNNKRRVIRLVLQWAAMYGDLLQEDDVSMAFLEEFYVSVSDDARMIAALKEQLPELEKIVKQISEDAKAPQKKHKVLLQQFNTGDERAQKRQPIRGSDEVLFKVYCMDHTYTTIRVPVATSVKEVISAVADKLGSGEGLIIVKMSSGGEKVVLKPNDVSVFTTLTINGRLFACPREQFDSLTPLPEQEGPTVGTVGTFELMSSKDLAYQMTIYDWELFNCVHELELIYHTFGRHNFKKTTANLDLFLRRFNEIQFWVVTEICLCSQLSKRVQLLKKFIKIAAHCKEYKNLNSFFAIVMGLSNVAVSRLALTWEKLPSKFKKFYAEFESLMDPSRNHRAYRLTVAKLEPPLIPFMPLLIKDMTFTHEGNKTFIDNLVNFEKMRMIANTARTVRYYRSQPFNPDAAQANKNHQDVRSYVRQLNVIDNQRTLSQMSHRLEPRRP
Chain of Tumor susceptibility gene 101 protein (Homo sapiens) (Q99816 whole entry, looked up, the tested form may be a part): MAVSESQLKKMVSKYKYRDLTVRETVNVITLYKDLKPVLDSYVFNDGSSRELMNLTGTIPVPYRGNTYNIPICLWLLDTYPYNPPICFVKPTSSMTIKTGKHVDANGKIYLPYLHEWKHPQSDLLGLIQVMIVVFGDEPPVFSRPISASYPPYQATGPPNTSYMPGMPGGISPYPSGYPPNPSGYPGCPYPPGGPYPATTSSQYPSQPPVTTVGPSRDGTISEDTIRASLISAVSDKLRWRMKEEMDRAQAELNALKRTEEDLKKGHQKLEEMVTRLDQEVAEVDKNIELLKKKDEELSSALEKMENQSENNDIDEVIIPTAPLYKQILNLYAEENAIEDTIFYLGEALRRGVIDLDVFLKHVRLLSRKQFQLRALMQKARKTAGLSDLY

CCCCC/C(=N/O)c1c(C)[nH]c2ccccc12
inactive: Potency [1] | Potency [2] | Potency [3]

CCC(C)c1ccc(N2C(=O)NC(=O)/C(=C/c3cccn3CCOc3ccc(C)cc3)C2=O)cc1 (stereo not drawn)
inactive: Potency [1] | Potency [2] | Potency [3]

Cn1cccc1/C=C1/C(=O)NC(=O)N(Cc2ccc(F)cc2)C1=O
inactive: Potency [1] | Potency [2] | Potency [3] | outcome [4]

Nc1c2c(nc3sc4c(c13)CCCC4)CCCC2
inactive: Potency [1] | activation [2] 3.84% [at 17.1 µM, percent relative to cAMP agonist control] | activity change, negative = inhibition [3] -3.15% [at 12.7 µM] | activity change, negative = inhibition [4] 4.03% [at 30.8 µM]

Nc1ccc2ccc3cccc[n+]3c2c1
inactive: Potency [6] | Potency [3]
active: Potency [5] 4.11 µM | Potency [2] 100 µM | Potency [7] 39.8 µM

CCOC(=O)c1[nH]c2ccc(OC)cc2c1C(SCC(=O)O)c1ccc(C(F)(F)F)cc1 (stereo not drawn)
inactive: Potency [1] | activation [2] 2.9% [at 17.1 µM, percent relative to cAMP agonist control] | activity change, negative = inhibition [3] -9.73% [at 12.7 µM] | activity change, negative = inhibition [4] -0.779% [at 30.8 µM]

Cc1ccc(OCCn2cccc2/C=C2/C(=O)NC(=O)N(Cc3ccco3)C2=O)cc1
inactive: Potency [1] | Potency [2] | Potency [3] | outcome [4]

Cn1cccc1/C=C1\C(=O)NC(=O)N(Cc2ccccc2)C1=O
inactive: Potency [1] | Potency [2] | Potency [3]

COc1ccc(N2C(=O)/C(=C/C=C/c3ccccc3[N+](=O)[O-])C(=O)NC2=S)cc1
inactive: Potency [1] | activation [2] 17.4% [at 17.1 µM, percent relative to cAMP agonist control] | activity change, negative = inhibition [3] 0.334% [at 12.7 µM] | activity change, negative = inhibition [4] 15.6% [at 30.8 µM]

COc1ccc(-n2c(/C=C/c3ccc(O)c(O)c3)nc3ccccc3c2=O)cc1
inactive: Potency [1] | Potency [2] | Potency [3] | outcome [4]

CC(=O)C1C2c3ccccc3OC1(C)N=c1s/c(=C/c3cn(C)nc3C)c(=O)n12 (stereo not drawn)
inactive: Potency [1] | Potency [2] | Potency [3] | outcome [4]

Cc1cccc(-n2c(O)c(/C=C/C=Nc3ccccc3)c(=O)[nH]c2=O)c1
active: Potency [3] 33.8 µM | Potency [7] 39.8 µM
inactive: Potency [6] | outcome [4]

COc1cc(-n2c(=S)[nH]c3ccc(C)cc3c2=O)c(Cl)cc1Cl
inactive: Potency [1] | activation [2] 8.75% [at 17.1 µM, percent relative to cAMP agonist control] | activity change, negative = inhibition [3] -17.7% [at 12.7 µM] | activity change, negative = inhibition [4] -20.5% [at 30.8 µM]

COCCNC(=O)Cn1cc(/C=C2\C(=O)NC(=O)N(c3ccccc3F)C2=O)c2ccccc21
inactive: Potency [1] | Potency [2] | Potency [3] | outcome [4]

CCOC(=O)[C@]12Cc3cc(Cl)ccc3[C@H]1N(Cc1ccccc1)C(=O)c1ccccc12
inactive: Potency [1] | Potency [2] | Potency [3] | outcome [4]

COc1ccc(CN2C(=O)NC(=O)/C(=C\c3ccco3)C2=O)cc1
inactive: Potency [1] | Potency [2] | Potency [3]

O=C1NC(=O)N(Cc2ccccc2)C(=O)/C1=C\C=C\c1ccco1
inactive: Potency [1] | activation [2] 12.1% [at 17.1 µM, percent relative to cAMP agonist control] | activity change, negative = inhibition [3] 2.97% [at 12.7 µM] | activity change, negative = inhibition [4] -17.1% [at 30.8 µM]

Cn1cccc1/C=C1\C(=O)NC(=O)N(Cc2ccccc2Cl)C1=O
inactive: Potency [1] | Potency [2] | Potency [3] | outcome [4]

CCOC(=O)[C@]12Cc3ccccc3[C@H]1N(C(C)C)C(=O)c1cc(OC)ccc12
inactive: Potency [1] | activation [2] 1.3% [at 17.1 µM, percent relative to cAMP agonist control] | activity change, negative = inhibition [3] -28.9% [at 12.7 µM] | activity change, negative = inhibition [4] -13.8% [at 30.8 µM]
